About 2,000 (36%) of roughly 5,500 compounds were called active. Inconclusive results (about 18%) are left out. This is one part of the list. Values without a mark were called inactive. Cut-off read from the data, not from the text of the source: active = normalized growth mostly below about 0.91 (no sharp cut-off); inconclusive = no clear call, values can overlap the other calls; inactive = mostly above about 0.92.
Experiment: chemical genetic growth profiling, strain panel (AID 1159580);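 note: tested at 20 µM; growth read once vehicle control cultures reached saturation at 30 °C; 1 = growth at the plate median or of vehicle wells; lower values mean less growth of the strain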
Conditions: growth OD
[1] = S. cerevisiae deletion strains, locus YAL040C, strain CLN3, active compounds read low
[2] = S. cerevisiae deletion strains, locus YCL061C, strain MRC1 (second series), active compounds read low
[3] = S. cerevisiae deletion strains, locus YDR150W, strain NUM1, active compounds read low
[4] = S. cerevisiae deletion strains, locus YDR363W, strain ESC2, active compounds read low
[5] = S. cerevisiae deletion strains, locus YER002W, strain NOP16, active compounds read low
[6] = S. cerevisiae deletion strains, locus YGR078C, strain PAC10, active compounds read low
[7] = S. cerevisiae deletion strains, locus YGR229C, strain SMI1, active compounds read low
[8] = S. cerevisiae deletion strains, locus YNL153C, strain GIM3, active compounds read low
[9] = S. cerevisiae deletion strains, locus YNL175C, strain NOP13, active compounds read low
[10] = S. cerevisiae deletion strains, locus YNL197C, strain WHI3, active compounds read low
[11] = S. cerevisiae deletion strains, locus YNL224C, strain SQS1, active compounds read low
[12] = S. cerevisiae deletion strains, locus YNL322C, strain KRE1, active compounds read low
[13] = S. cerevisiae deletion strains, locus YOR083W, strain WHI5 (second series), active compounds read low
[14] = S. cerevisiae deletion strains, locus YPL055C, strain LGE1, active compounds read low
[15] = S. cerevisiae deletion strains, locus YJR075W, strain HOC1, active compounds read low
[16] = S. cerevisiae deletion strains, locus YMR263W, strain SAP30, active compounds read low
[17] = S. cerevisiae deletion strains, locus YPL241C, strain CIN2, active compounds read low

Question: Which results are given for `O=C(O)Cc1ccc(O)c(O)c1`?
Answer: normalized growth [1]: 1.05; normalized growth [2]: 1; normalized growth [3]: 1.01; normalized growth [4]: 0.993; normalized growth [5]: 0.996; normalized growth [6]: 1.02; normalized growth [7]: 0.976; normalized growth [8]: 1.02; normalized growth [9]: 1.02; normalized growth [10]: 1.02; normalized growth [11]: 0.982; normalized growth [12]: 1; normalized growth [13]: 0.996; normalized growth [14]: 0.982

Question: Which normalized growth (S. cerevisiae deletion strains, locus YAL013W, strain DEP1, active compounds read low) does the source give for `Cc1ccc(CC(=O)O)cc1` here?
Answer: The normalized growth was 0.973.

Question: What about the normalized growth (S. cerevisiae deletion strains, locus YBR229C, strain ROT2, active compounds read low) of the same compound?
Answer: Its normalized growth is 0.978.

Question: What about the normalized growth (S. cerevisiae deletion strains, locus YDL101C, strain DUN1, active compounds read low) of the same compound?
Answer: Its normalized growth is 0.938.

Question: And the normalized growth [3]?
Answer: Its normalized growth is 0.884.

Question: And the normalized growth (S. cerevisiae deletion strains, locus YEL061C, strain CIN8, active compounds read low)?
Answer: Its normalized growth is 1.02.

Question: And the normalized growth [6]?
Answer: Its normalized growth is 0.926 (active).

Question: And the normalized growth (S. cerevisiae deletion strains, locus YHR030C, strain SLT2, active compounds read low)?
Answer: Its normalized growth is 1.04.

Question: And the normalized growth (S. cerevisiae deletion strains, locus YHR087W, strain rtc3, active compounds read low)?
Answer: The normalized growth was 0.947.

Question: And the normalized growth (S. cerevisiae deletion strains, locus YJR043C, strain POL32, active compounds read low)?
Answer: The normalized growth was 0.959.

Question: What about the normalized growth [15] of the same compound?
Answer: Its normalized growth is 0.885 (active).

Question: And the normalized growth (S. cerevisiae deletion strains, locus YKL190W, strain CNB1, active compounds read low)?
Answer: Its normalized growth is 1.01.

Question: And the normalized growth (S. cerevisiae deletion strains, locus YLR039C, strain RIC1, active compounds read low)?
Answer: Its normalized growth is 1.01.

Question: And the normalized growth (S. cerevisiae deletion strains, locus YLR058C, strain SHM2 (second series), active compounds read low)?
Answer: Its normalized growth is 0.972.

Question: And the normalized growth (S. cerevisiae deletion strains, locus YLR085C, strain ARP6, active compounds read low)?
Answer: The normalized growth was 1.08.

Question: And the normalized growth (S. cerevisiae deletion strains, locus YLR262C, strain YPT6, active compounds read low)?
Answer: Its normalized growth is 0.998.

Question: What about the normalized growth (S. cerevisiae deletion strains, locus YML094W, strain GIM5, active compounds read low) of the same compound?
Answer: The normalized growth was 1.03.

Question: And the normalized growth (S. cerevisiae deletion strains, locus YMR219W, strain ESC1, active compounds read low)?
Answer: Its normalized growth is 0.985.

Question: What about the normalized growth [16] of the same compound?
Answer: Its normalized growth is 0.938.

Question: What about the normalized growth [8] of the same compound?
Answer: Its normalized growth is 0.964.

Question: What about the normalized growth (S. cerevisiae deletion strains, locus YNL298W, strain CLA4 (second series), active compounds read low) of the same compound?
Answer: Its normalized growth is 1.06.

Question: And the normalized growth [12]?
Answer: The normalized growth was 0.981.

Question: And the normalized growth (S. cerevisiae deletion strains, locus YNR030W, strain Alg12, active compounds read low)?
Answer: Its normalized growth is 1.03.

Question: What about the normalized growth (S. cerevisiae deletion strains, locus YOL006C, strain TOP1, active compounds read low) of the same compound?
Answer: Its normalized growth is 1.06.

Question: And the normalized growth [14]?
Answer: Its normalized growth is 0.906.

Question: And the normalized growth [17]?
Answer: Its normalized growth is 1.02.

Question: What about the normalized growth (S. cerevisiae deletion strains, locus YPR135W, strain CTF4, active compounds read low) of the same compound?
Answer: The normalized growth was 1.03.

Question: And the normalized growth (S. cerevisiae strains, strain wild type, active compounds read low)?
Answer: The normalized growth was 1.02.

Question: With `O=C(O)Cc1c[nH]c2ccc(O)cc12` as the compound, how does the normalized growth [1] read?
Answer: Its normalized growth is 0.988.

Question: What about the normalized growth [2] of the same compound?
Answer: Its normalized growth is 1.

Question: What about the normalized growth [3] of the same compound?
Answer: The normalized growth was 1.01.

Question: What about the normalized growth [4] of the same compound?
Answer: The normalized growth was 1.

Question: And the normalized growth [5]?
Answer: Its normalized growth is 0.974.

Question: And the normalized growth [6]?
Answer: The normalized growth was 0.979.

Question: And the normalized growth [7]?
Answer: The normalized growth was 1.08.

Question: And the normalized growth [15]?
Answer: Its normalized growth is 1.01.

Question: What about the normalized growth [16] of the same compound?
Answer: Its normalized growth is 0.995.

Question: What about the normalized growth (S. cerevisiae deletion strains, locus YMR307W, strain GAS1, active compounds read low) of the same compound?
Answer: Its normalized growth is 1.01.

Question: What about the normalized growth [8] of the same compound?
Answer: The normalized growth was 0.961.

Question: And the normalized growth [9]?
Answer: The normalized growth was 0.982.

Question: What about the normalized growth [10] of the same compound?
Answer: The normalized growth was 0.975.

Question: And the normalized growth [11]?
Answer: The normalized growth was 1.01.

Question: And the normalized growth [13]?
Answer: Its normalized growth is 1.

Question: What about the normalized growth [17] of the same compound?
Answer: Its normalized growth is 0.992.

Reference: PubChem BioAssay AID1159580 (chemical genetic matrix, 2015)
